Bioassay records deposited in PubChem by several laboratories.
Hits are enriched below; roughly 4.1% of the tested compounds scored in any of these assays.
CHT block – inhibits the human high affinity choline transporter. actives 0.86% (n = 310,000). B-score at 10 µM. CHT-expressing cells, membrane potential dye, choline response; hits give low values. AID 488975;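 active = B-score over 3 SD under the library average, and starting fluorescence ratio not unusually high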;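 note: choline stimulus applied at its EC90 after an EC20 pre-addition; B-score computed on integrated fluorescence ratio after choline addition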
MEKK2wt PB1 HTS – raises or lowers MEK5 binding to wildtype human MEKK2 PB1 domain; Q9Y2U5; binding response (% of control), % at 10 µM; bead flow cytometry, Alexa488-MEK5 binding to MEKK2 WT; actives lie on both sides; actives 1.1% (n = 290,000); in the data active = binding response below about 67% or above about 130%
CHT allo act – human CHT allosteric activation; B-score at 10 µM; actives 0.49% (n = 310,000); CHT-expressing cells, membrane potential dye, choline EC20; hits give high values; LV-AA mutant CHT in HEK293 cells;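 active = initial fluorescence not abnormally high and integrated response B-score, plate-corrected, over 3 SD above library mean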
MEKK2 mut-MEK5 – signal of MEK5 binding to mutant human MEKK2 PB1 domain; actives 0.35% (n = 290,000); AID 1530; percent response, % at 10 µM; bead flow cytometry, Alexa488-MEK5 binding to MEKK2 mutant; in the data active = percent response above about 24%, passing the limit was not always enough
MEKK3 PB1 HTS – raises or lowers MEK5 binding to the human MEKK3 PB1 domain; Q99759; bead-based flow cytometry, Alexa488-MEK5 binding to MEKK3; actives lie on both sides; 0 = blocked by unlabeled MEK5, 100 = vehicle; binding response (% of control), % at 10 µM; actives 1.4% (n = 290,000); AID 1529;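 active = binding response more than 3 SD above or below the average of its plate-row segment, actives on both sides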;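 note: Alexa488 bead fluorescence after subtracting the streptavidin-only scavenger bead signal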
Target sequence (Q99759 whole entry, looked up, the tested form may be a part): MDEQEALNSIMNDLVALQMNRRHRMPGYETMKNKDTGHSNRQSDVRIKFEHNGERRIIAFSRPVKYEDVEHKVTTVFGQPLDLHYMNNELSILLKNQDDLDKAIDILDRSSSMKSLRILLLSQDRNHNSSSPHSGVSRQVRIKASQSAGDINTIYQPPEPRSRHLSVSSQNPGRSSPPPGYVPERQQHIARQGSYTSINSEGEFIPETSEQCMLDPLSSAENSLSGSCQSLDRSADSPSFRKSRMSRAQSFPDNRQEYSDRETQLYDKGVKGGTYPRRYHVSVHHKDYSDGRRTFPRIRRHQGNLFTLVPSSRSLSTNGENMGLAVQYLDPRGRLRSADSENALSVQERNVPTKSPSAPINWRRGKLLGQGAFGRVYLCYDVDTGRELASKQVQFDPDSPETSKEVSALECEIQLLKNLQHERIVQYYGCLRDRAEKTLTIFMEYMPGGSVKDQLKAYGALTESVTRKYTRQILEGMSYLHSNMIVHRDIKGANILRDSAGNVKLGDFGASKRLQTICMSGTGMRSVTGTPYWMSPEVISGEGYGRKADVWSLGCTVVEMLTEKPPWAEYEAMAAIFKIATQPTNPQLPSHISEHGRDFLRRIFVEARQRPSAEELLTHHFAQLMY
SUMO Mot1 rescue – inhibitors of SUMOylation pathway: yeast Mot1-301 growth rescue; S. cerevisiae Mot1-301 growth rescue, ATP luminescence, 38.5C; percent above DMSO median, 100 means doubled; growth rescue, % at 18.8 µM; actives 1% (n = 320,000); AID 2716;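 active = every valid replicate shows activation above 250% relative to neutral control wells; inactive = the rest, any valid replicate at or below 250%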
CHT activ conf – confirmation of human choline transporter (CHT) activators; shares compounds with CHT allo act; CHT-expressing cells, membrane potential dye fluorescence (FDSS); % of choline EC20–EC90 response window; HEK293 expressing CHT LV-AA mutant; choline added at its EC20; activation, % at 10 µM; actives 91% (n = 2,500); AID 504833;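 active = primary screen active, with duplicate mean activation above negative control mean plus 3 SD, cut at about 11% in these data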
HEK293 MP dye – counter-screen for CHT activators: effect in parental HEK293 cells | shares compounds with CHT allo act | membrane potential dye fluorescence (FDSS); measured after EC20 choline addition | ratio readout change at 10 µM, hits read low | actives 62% (n = 2,500);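 active = duplicate-averaged ratio beyond 3 SD from buffer wells, up or down, though filed actives are nearly all decreases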
Hits are given with their value.

C#CCOCCOCCOCCNc1nc(N2CCOCC2)nc(N2CCN(C(=O)CCCCCCCCCCNC(=O)[C@@H]([C@H](C)CC)n3cc(CCCCCN)nn3)CC2)n1 was read as CHT block inactive, CHT allo act 8.4, SUMO Mot1 rescue inactive, CHT activ conf inactive and HEK293 MP dye -32.
`CCC(=O)NC(Nc1sc2c(c1C(=O)OC)CCN(C)C2)(C(F)(F)F)C(F)(F)F` gave CHT block inactive, MEKK2wt PB1 HTS inactive, CHT allo act inactive, MEKK2 mut-MEK5 inactive, MEKK3 PB1 HTS inactive and SUMO Mot1 rescue inactive.
O=C(COC(=O)c1cccc(OC(F)F)c1)Nc1ncccn1 was read as SUMO Mot1 rescue inactive.
`CCOC(=O)c1c(NC(=O)c2ccco2)n(C2CCCCC2)c2nc3ccccc3nc12` gave CHT block inactive, MEKK2wt PB1 HTS inactive, CHT allo act 7.3, MEKK2 mut-MEK5 inactive, MEKK3 PB1 HTS inactive, SUMO Mot1 rescue inactive, CHT activ conf 42 and HEK293 MP dye inactive.
`COc1ccc(C2=CSC3=NCCN23)cc1Br` gave CHT block inactive, CHT allo act 6.6, SUMO Mot1 rescue inactive, CHT activ conf 29 and HEK293 MP dye -47.
`Cc1cc(C)c(C#N)c(SCc2cn3c(C)cccc3n2)n1` gave CHT block inactive, MEKK2wt PB1 HTS inactive, CHT allo act inactive, MEKK2 mut-MEK5 inactive, MEKK3 PB1 HTS inactive, SUMO Mot1 rescue inactive, CHT activ conf 56 and HEK293 MP dye -42.
Screening CCCSc1nc2sc3c(c2c(=O)n1CC)CC(C)(C)OC3 returned CHT block inactive, MEKK2wt PB1 HTS inactive, CHT allo act inactive, MEKK2 mut-MEK5 inactive, MEKK3 PB1 HTS inactive and SUMO Mot1 rescue inactive.
Cc1cc(NC(=O)CSc2ccc3nnc(-c4ccccc4)n3n2)no1 was read as CHT block inactive, MEKK2wt PB1 HTS inactive, CHT allo act 7.05, MEKK2 mut-MEK5 inactive, MEKK3 PB1 HTS inactive, SUMO Mot1 rescue inactive, CHT activ conf 47.6 and HEK293 MP dye -31.6.
CN1CCN(S(=O)(=O)c2ccc3c4c(cccc24)C(=O)N3)CC1 was read as CHT block inactive, MEKK2wt PB1 HTS inactive, CHT allo act 10, MEKK2 mut-MEK5 inactive, MEKK3 PB1 HTS inactive, SUMO Mot1 rescue inactive, CHT activ conf 84 and HEK293 MP dye -85.
Screening CN(C(=O)CCc1ccccc1)c1nnc(-c2ccncc2)s1 returned CHT block inactive, MEKK2wt PB1 HTS inactive, CHT allo act 7.4, MEKK2 mut-MEK5 inactive, MEKK3 PB1 HTS inactive, SUMO Mot1 rescue inactive, CHT activ conf 28 and HEK293 MP dye -30.
For Cc1csc(SCC(=O)NCc2cccc(Cl)c2)n1 the results were CHT block inactive, MEKK2wt PB1 HTS inactive, CHT allo act inactive, MEKK2 mut-MEK5 inactive and MEKK3 PB1 HTS inactive.
Screening COc1ccc(C(=O)NC2CCCc3ccccc32)cc1S(=O)(=O)N1CCOCC1 (configuration not stated) returned CHT block inactive, CHT allo act inactive and SUMO Mot1 rescue inactive.
For Cc1ccc(C2=C(c3ccc([N+](=O)[O-])cc3)C(=O)OC2)cc1C the results were CHT block inactive, MEKK2wt PB1 HTS inactive, CHT allo act inactive, MEKK2 mut-MEK5 inactive, MEKK3 PB1 HTS inactive and SUMO Mot1 rescue inactive.
Screening Cc1ccc2ccc[n+](Cc3ccccc3)c2c1 returned CHT block inactive, CHT allo act 7.9, SUMO Mot1 rescue inactive, CHT activ conf 90 and HEK293 MP dye -81.
